Among the data in PubChem BioAssay are z-score and composite z-score values, retold here.

Calls of active or inactive are those of the source.

The nature of test [1]: optical density shifts of acrAB sulA E. coli – strain DRC41, OD650, 48 h, E. coli filamentation inducer project, primary screen (AID 1152).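 Also: E. coli MC1000 strain DRC41 lacking acrAB efflux pump and sulA.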 The settings on record: higher = more signal, called active from +8 up or from −8 down.
Test [2] can be described thus: probe aLefty1 binding on compound microarray – biochemical, small-molecule microarray, 635/667 nm fluorescence, primary screen (AID 1153).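 Also: score merges spot fluorescence with signal-to-noise ratio from the scanned slide images.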 The settings on record: higher = more signal.
Test [3] in a line: plasmodial surface anion channel blockers, osmotic lysis – cell-based, P. falciparum Indochina, OD700, 1 h, primary screen (AID 1154). The settings on record: P. falciparum Indochina infected RBC osmotic lysis, higher = more signal, called active from +8 up or from −8 down.
Test [4] can be described thus: plasmodial surface anion channel blockers, osmotic lysis – cell-based, P. falciparum Indochina, OD700, 2 h, primary screen (AID 1155).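 Also: lysis reports solute entry through the parasite surface anion channel PSAC.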 The settings on record: P. falciparum Indochina infected erythrocytes, higher = more signal, called active from +8 up or from −8 down.
Test [5] can be described thus: changes in parasitized red cell lysis, either direction – P. falciparum Indochina, OD700, 3 h, PSAC antagonist project, primary screen (AID 1156). The settings on record: P. falciparum-infected erythrocytes, osmotic lysis, higher = more signal, called active from +8 up or from −8 down.
Test [6] can be described thus: plasmodial surface anion channel blockers, osmotic lysis – cell-based, P. falciparum Indochina, OD700, 18 h, primary screen (AID 1157). The following applies: P. falciparum Indochina infected erythrocytes, osmotic lysis OD700, 18 h; higher = more signal, called active from +8 up or from −8 down.
A short description of test [7]: S6 kinase pathway phospho-S6 level changes – cell-based, A549, cytoblot, luminescence, serum-stimulated, primary screen (AID 1158).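 Also: serum-stimulated A549 lung adenocarcinoma cells; signal is phosphorylated S6 detected by cytoblot immunostaining with HRP secondary.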 The following applies: 5 h, higher = more signal.
The target of test [8] is NADPH oxidase 2 (Homo sapiens) (UniProt P04839). The test is described as follows: compounds shifting NOX2 Amplex Red fluorescence – cell-based, HEK293-NOX2, PMA-stimulated, NOX inhibitor project, primary screen (AID 1159). Also: test concentration not given here. The following applies: 45 min, higher = more signal, called active from +8 up or from −8 down.
Test [9] addresses NADPH oxidase 4 (Homo sapiens) (UniProt Q9NPH5). Briefly: compounds shifting NOX4 Amplex Red fluorescence – cell-based, HEK293-NOX4, tetracycline-induced, NOX inhibitor project, primary screen (AID 1160). The following applies: HEK293-NOX4, Amplex Red H2O2 fluorescence, 45 min; higher = more signal, called active from +8 up or from −8 down.
Test [10] deals with NADPH oxidase 5 (Homo sapiens) (UniProt Q96PH1). Briefly: compounds shifting NOX5 Amplex Red fluorescence – cell-based, HEK293-NOX5, NOX inhibitor project, primary screen (AID 1161). The following applies: HEK293-NOX5, ionomycin, 45 min, higher = more signal.
Test [11] can be described thus: compound effects on lung adenocarcinoma cell viability – A549, calcein-AM fluorescence, 48 h, basal, profiling panel (AID 1162). Also: test concentration not given here. The following applies: higher = more signal.
Test [12] is described as follows: compound effects on differentiated 3T3-L1 adipocyte viability – cell-based, 3T3-L1 adipocytes, calcein-AM fluorescence, 48 h, basal, profiling panel (AID 1163). Also: test concentration not given here. The following applies: 3T3-L1 adipocytes viability, higher = more signal.
Test [13] can be described thus: compound effects on hepatocellular carcinoma cell viability – HepG2, calcein-AM fluorescence, 48 h, basal, profiling panel (AID 1164). Also: test concentration not given here. The following applies: higher = more signal.
Test [14] can be described thus: compound effects on multiple myeloma cell viability – MM1S, calcein-AM fluorescence, 48 h, basal, profiling panel (AID 1165).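 Also: viability of MM1S multiple myeloma cells under basal unstimulated conditions; test concentration not given here.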 The settings on record: higher = more signal.
Test [15] is described as follows: calcein-AM signal in unstimulated myeloma cells – cell-based, calcein-AM fluorescence, 48 h, PK04 Diversity Set, profiling panel (AID 1166).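 Also: cells grown under basal conditions without added stimulus; test concentration not given here.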 The settings on record: RPMI8226 myeloma viability, higher = more signal.
Test [16] is described as follows: JC-1 mitochondrial signal, unstimulated HepG2 cells – cell-based, JC-1 fluorescence, 24 h, 100 nL compound, profiling panel (AID 1167). Also: test concentration not given here. The following applies: HepG2 mitochondrial potential, higher = more signal.
The nature of test [17]: JC-1 mitochondrial signal, unstimulated adipocytes – cell-based, JC-1 fluorescence, 3T3-L1 adipocytes, 24 h, 100 nL compound, profiling panel (AID 1168). Also: test concentration not given here. The settings on record: JC-1 mitochondrial fluorescence, higher = more signal, called active from +8 up or from −8 down.
Test [18] in a line: JC-1 mitochondrial signal, unstimulated myeloma cells – cell-based, JC-1 fluorescence, RPMI8226, 24 h, 100 nL compound, profiling panel (AID 1169). Also: test concentration not given here. The following applies: JC-1 mitochondrial potential fluorescence, higher = more signal.
Test [19] can be described thus: JC-1 mitochondrial signal, unstimulated MM1S myeloma – cell-based, JC-1 fluorescence, 24 h, 100 nL compound, profiling panel (AID 1170). Also: test concentration not given here. The settings on record: MM1S mitochondrial potential, higher = more signal.
The nature of test [20]: resazurin metabolic signal in A549 cells – cell-based, resazurin fluorescence, 24 h, PK04 Diversity Set, profiling panel (AID 1171). Also: test concentration not given here. The following applies: A549 viability, higher = more signal, called active from +8 up or from −8 down.

Chain of NADPH oxidase 5 (Homo sapiens) (Q96PH1 whole entry, looked up): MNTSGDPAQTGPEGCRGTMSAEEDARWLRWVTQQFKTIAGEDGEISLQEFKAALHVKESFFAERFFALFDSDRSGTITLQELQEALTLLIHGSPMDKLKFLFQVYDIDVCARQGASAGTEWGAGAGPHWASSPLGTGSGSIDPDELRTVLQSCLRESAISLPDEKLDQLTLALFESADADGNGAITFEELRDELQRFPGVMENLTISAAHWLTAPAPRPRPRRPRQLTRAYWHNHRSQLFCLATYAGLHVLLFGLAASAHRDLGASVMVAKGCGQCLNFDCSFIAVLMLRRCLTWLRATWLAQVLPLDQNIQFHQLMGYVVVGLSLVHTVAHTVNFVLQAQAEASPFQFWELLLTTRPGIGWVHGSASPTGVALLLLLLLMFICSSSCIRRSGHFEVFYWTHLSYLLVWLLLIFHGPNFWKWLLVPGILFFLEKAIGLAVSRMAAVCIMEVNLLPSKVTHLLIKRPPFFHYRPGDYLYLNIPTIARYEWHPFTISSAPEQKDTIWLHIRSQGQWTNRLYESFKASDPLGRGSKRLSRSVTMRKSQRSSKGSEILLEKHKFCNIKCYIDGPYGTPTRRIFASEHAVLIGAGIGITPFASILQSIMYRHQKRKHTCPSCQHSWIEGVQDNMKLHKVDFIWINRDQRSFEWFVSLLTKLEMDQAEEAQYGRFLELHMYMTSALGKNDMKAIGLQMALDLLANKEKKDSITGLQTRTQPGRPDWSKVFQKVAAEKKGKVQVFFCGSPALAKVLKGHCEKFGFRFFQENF
Chain of NADPH oxidase 4 (Homo sapiens) (Q9NPH5 whole entry, looked up): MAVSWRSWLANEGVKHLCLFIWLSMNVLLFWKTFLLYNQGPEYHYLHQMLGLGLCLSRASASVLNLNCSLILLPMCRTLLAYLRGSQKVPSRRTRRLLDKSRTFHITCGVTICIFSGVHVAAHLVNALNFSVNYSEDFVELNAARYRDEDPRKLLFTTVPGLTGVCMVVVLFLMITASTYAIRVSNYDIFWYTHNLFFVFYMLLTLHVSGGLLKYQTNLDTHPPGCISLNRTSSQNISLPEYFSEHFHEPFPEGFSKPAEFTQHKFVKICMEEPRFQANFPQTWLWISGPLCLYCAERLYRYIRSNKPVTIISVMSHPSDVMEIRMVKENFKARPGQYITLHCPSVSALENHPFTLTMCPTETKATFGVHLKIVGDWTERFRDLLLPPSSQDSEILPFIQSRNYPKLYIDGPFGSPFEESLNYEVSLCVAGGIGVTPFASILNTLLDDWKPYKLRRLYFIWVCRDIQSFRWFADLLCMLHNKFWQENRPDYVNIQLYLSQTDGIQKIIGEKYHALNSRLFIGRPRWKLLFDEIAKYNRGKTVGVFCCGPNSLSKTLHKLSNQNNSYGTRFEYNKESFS
Chain of NADPH oxidase 2 (Homo sapiens) (P04839 whole entry, looked up): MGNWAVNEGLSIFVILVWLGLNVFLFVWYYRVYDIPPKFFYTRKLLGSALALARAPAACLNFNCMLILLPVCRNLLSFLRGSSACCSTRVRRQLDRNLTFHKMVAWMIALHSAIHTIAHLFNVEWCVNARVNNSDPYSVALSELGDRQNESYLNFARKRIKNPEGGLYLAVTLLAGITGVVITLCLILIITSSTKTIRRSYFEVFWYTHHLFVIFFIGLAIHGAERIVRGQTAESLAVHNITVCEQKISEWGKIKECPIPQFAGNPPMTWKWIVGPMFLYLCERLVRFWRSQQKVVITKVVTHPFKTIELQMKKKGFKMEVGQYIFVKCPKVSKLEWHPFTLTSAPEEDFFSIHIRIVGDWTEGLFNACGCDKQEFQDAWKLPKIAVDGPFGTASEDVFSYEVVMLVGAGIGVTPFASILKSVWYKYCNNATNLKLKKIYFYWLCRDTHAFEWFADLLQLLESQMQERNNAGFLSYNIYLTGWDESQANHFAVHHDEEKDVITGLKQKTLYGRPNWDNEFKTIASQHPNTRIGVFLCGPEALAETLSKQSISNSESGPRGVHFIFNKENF

On to `C=CCNC(=O)[C@@H]1[C@H]2C(=O)O[C@H](c3ccccc3)[C@H](c3ccccc3)N2[C@H](c2ccc(OCCO)cc2)[C@@]12C(=O)N(C(=O)OCCOC)c1ccc(C#CC3(O)CCCCCC3)cc12`, for which the z-score in [1] is 2.62 (inactive); in test [3] it was 5.36 (inactive); in test [4], 2.14 (inactive); in test [5], 0.539 (inactive); in test [6], 0.761 (inactive); in test [7], 3.82. In addition, the z-score is 1.03 (inactive) in test [8]; 0.845 (inactive) in test [9]; -1.14 in test [10]; 0.0803 in test [11]; 3.14 in [12]; -1.53 in [13]. The z-score in test [14] was -1.07; in test [15], -1.16; in [16], -1.43; in test [17], 0.738 (inactive); in test [18] it was -0.814; in [19], -1.05. Moreover, the z-score in [20] was 0.338 (inactive). The compound also yielded a composite z-score in [2] of 0.372.

Consider `CC1=C([C@H](O)CCc2ccccc2)[C@H](CO)[C@@H]2C(=O)N(Cc3ccccc3)C(=O)[C@@H]2C1`, for which the z-score in test [1] is 1.85 (inactive); in test [3], 5.86 (inactive); in test [4], 0.759 (inactive); in test [5] it was 0.695 (inactive); in [6] it was 0.5 (inactive); in [7] it was 0.663. Also, the z-score is -0.0572 (inactive) in test [8]; 0.16 (inactive) in [9]; -0.798 in test [10]; -0.286 in [11]; -0.0776 in [12]; -0.352 in test [13]. For the same compound, the z-score in test [14] is -0.0162; in test [15], 0.445; in [16] it was 0.567; in test [17] it was 0.714 (inactive); in test [18], 0.331; in test [19], -1.5. In addition, the z-score in test [20] is 0.76 (inactive). The same compound returned a composite z-score in test [2] of -0.147.

On to `C=CCc1cccc([C@@H]2[C@@H](C)CC[C@H]3C(=O)N4[C@H](c5cccc(CC=C)c5)[C@@H](C)CC[C@H]4C(=O)N23)c1`, for which the z-score is 0.0258 (inactive) in test [1]; 5.32 (inactive) in test [3]; 1.46 (inactive) in [4]; 2.14 (inactive) in test [5]; 0.738 (inactive) in test [6]; -0.0433 in test [7]. Moreover, the z-score in test [8] is -0.23 (inactive); in test [9], -0.0735 (inactive); in [10] it was -1.48; in [11], -0.814; in test [12], 1.29; in [13] it was -0.746. Besides, the z-score in test [14] is -3.58; in [15] it was -3.9; in test [16], 2.17; in test [17], 0.639 (inactive); in test [18], -0.811; in test [19] it was -1.28. Further, in [20], the z-score was 3.27 (inactive). This compound also had a composite z-score in test [2] of 0.142.

For the compound `C=CCC(OC(C)=O)[C@@H]1[C@@H](N(Cc2ccc(-c3ccccc3)cc2)C(=O)c2ccc(C)cc2)c2cc(OCCCO)ccc2N1C(=O)c1ccc(-c2ccccc2)cc1` (stereo not given in full), the z-score in test [1] was 2.2 (inactive); in test [3], 0.267 (inactive); in [4] it was -0.576 (inactive); in test [5] it was -1.07 (inactive); in test [6], -0.888 (inactive); in test [7], 1.05. In addition, the z-score was -0.366 (inactive) in test [8]; 0.639 (inactive) in test [9]; 1.05 in test [10]; 3.37 in [11]; 0.626 in [12]; 1.87 in test [13]. For the same compound, the z-score in test [14] is -0.732; in [15], 0.887; in [16], 4.05; in test [17] it was 1 (inactive); in [18], -0.454; in [19] it was 1.22. Besides, the z-score in [20] is 2.47 (inactive). Moreover, the composite z-score in test [2] was -0.0583.
